Measured values reported in PubChem BioAssay AID463173 (ICCB-Longwood Screening Facility, Harvard Medical School, 2010).
In all, about 52,000 compounds went through this assay and about 1,700 (3.3%) were called active. What follows is part of a selection rich in actives, with near analogues and random picks from the rest. A number with no mark means an inactive call. Cut-off read from the data, not from the text of the source: active = survival mostly below about 52% (no sharp cut-off); inactive = mostly above about 56%.

The compounds below were run on Wild type (assay: S. aureus survival, RN4220 and DeltatarO strains – OD600, teichoic acid synthesis inhibitors, primary screen (AID 463173)). Conditions: S. aureus RN4220 wild type/DeltatarO growth, OD600, 18 h, hits give low values, screened at 18.75 µg/mL (by protocol).
In the case of `COc1ccc(N2CCN(CC(O)COc3ccc(C(C)C)c(C)c3)CC2)cc1` (centres undefined), the survival is reported as 85%. Work on `CCOC(=O)c1c(C)[nH]c(C)c1S(=O)(=O)N1CCC(C(=O)NCc2ccc(C)cc2)CC1` yielded a survival of 71%. In the case of `Cc1cc(C)cc(NS(=O)(=O)c2ccc3[nH]cc(C(=O)N(C)Cc4ccccc4)c(=O)c3c2)c1`, the survival is reported as 111%. With `COc1ccc(N2CCN(C(=O)Cn3cnc4nc5c(cc4c3=O)CCCC5)CC2)cc1` the survival was 78%. `CCOC(=O)CSc1nc2ccccc2c(=O)n1CCc1ccc(OC)c(OC)c1` gave a survival of 124%. `O=C(Nc1ccc2c(c1)N(C1CCCC1)C(=O)c1ccccc1S2)c1ccccc1` showed a survival of 75%. `COc1ccc(-c2c3c(=O)n(C)c(=O)n(C)c3c3c(C)nc4ccccc4n23)cc1` was tested, and the survival was 74%. In the case of `Cc1ccc(-c2nn3c(-c4ccc(C)cc4)nnc3c3ccccc23)cc1`, the survival is reported as 20% (active). Work on `O=C(Nc1ccc(C(=O)N2CCN(c3ccc(F)cc3)CC2)cc1)c1nsc2ccccc12` yielded a survival of 55%. `O=C(c1cn(CCOc2ccc(Cl)cc2)c2ccccc12)C1CCCCC1` was tested, and the survival was 9% (active). With `O=C(C1CCCCC1)N(Cc1cccnc1)c1nc2ccc(Cl)cc2s1` the survival was 72%. `O=C(Nc1ccc(F)cc1F)c1cc(CN2CCOCC2)on1` showed a survival of 69%. With `O=C(NC1CC(=O)N(c2ccccc2)C1)c1ccc(S(=O)(=O)N2CCOCC2)cc1` (centres undefined) the survival was 14% (active). In the case of `CN(C)c1ccc(CNC(=O)CCCn2ccc3cc(S(=O)(=O)N4CCCC4)ccc32)cc1`, the survival is reported as 0% (active). In the case of `O=C(c1cc2c(Cl)nc3ccccc3c2s1)N1CCCCC1`, the survival is reported as 58%. `Cc1ccccc1CN1CCc2nc(N3CCN(c4ccccn4)CC3)ncc2C1` showed a survival of 71%. With `CCc1ccc(NC(=O)c2ccc(F)c(S(=O)(=O)NC3CCCCCC3)c2)cc1` the survival was -4% (active). With `CCCN1CCN(CCCNC(=O)c2ccc3c(c2)sc2nc(-c4ccc(OC)cc4)cn23)CC1` the survival was 81%. `COc1ccc(-c2cn3c(n2)sc2cc(C(=O)NC4CCCc5ccccc54)ccc23)cc1` (centres undefined) gave a survival of 78%. Work on `Cc1ccc(Sc2ccc(N3CCCC(C(=O)Nc4ccc(Cl)cc4)C3)nn2)cc1` (centres undefined) yielded a survival of 71%. In the case of `COc1ccc(N2CCN(c3ncnc4c3nnn4C)CC2)cc1`, the survival is reported as -2% (active). In the case of `CC1=C(C(=O)OC2CCCC2)C(c2c(F)cccc2Cl)CC(=O)N1` (centres undefined), the survival is reported as 87%. With `CCOC(=O)c1ccccc1Nc1cc(C)nc2nc(-c3ccco3)nn12` the survival was 133%. `CCc1ccc(NCc2cc3cc(OC)c(OC)cc3n(CC(=O)Nc3cc(C)ccc3C)c2=O)cc1` gave a survival of 63%. `Cc1ccccc1CN1CCCN(CC(=O)Nc2c(C)cccc2C)S1(=O)=O` gave a survival of 66%. Compound `COc1ccc(C(CNC(=O)c2oc3cc(C)c(C)cc3c2C)N2CCCCC2)cc1` (centres undefined) has a survival of 102%. `CCOC(=O)c1cnc2c(C(F)(F)F)cccc2c1Nc1cccc(C(=O)OC)c1` showed a survival of 26%. `COc1cc(NC(=O)c2sc3nc4n(c(=O)c3c2C)CCCCC4)cc(OC)c1OC` was tested, and the survival was 80%. `Cc1ccc2nc(/C(C#N)=C/c3ccccc3F)[nH]c2c1` showed a survival of 46%. `CCCCOc1ccc(CNC(=O)c2ccc3c(c2)N(C)C(=O)C2CCCCN32)cc1` (centres undefined) was tested, and the survival was 88%. Work on `CC(=O)c1cccc(Nc2ccc3cc(S(=O)(=O)N4CCCC4)ccc3n2)c1` yielded a survival of 73%. Compound `COC(=O)c1cc(S(=O)(=O)N2CCN(c3ccc(C)cc3C)CC2)cn1C` has a survival of 65%. Work on `CCCCc1nn2c(=O)cc(COC(=O)c3ccccc3C)nc2s1` yielded a survival of 72%. In the case of `CCC(Oc1ccccc1F)C(=O)Nc1cc(-c2ccccc2)no1` (centres undefined), the survival is reported as 66%. `CCC(CO)NC(=O)C(=O)Nc1c2c(nn1-c1ccc(F)cc1)CSC2` (centres undefined) gave a survival of 87%. In the case of `Cc1ccc(-c2nc(CS(=O)CC(=O)NCc3ccccc3Cl)c(C)o2)cc1` (centres undefined), the survival is reported as 72%. For `Cc1cc(C)n(-c2nc3ccccc3nc2N2CCN(c3cccc(C)c3C)CC2)n1`, the survival was -1% (active). Compound `Cc1ccc(COc2ccc3oc(-c4ccccc4)c(C(=O)O)c3c2)cc1` has a survival of 54%. For `Cc1nc(C)c(-c2csc(NCc3ccccc3)n2)s1`, the survival was 123%. Compound `Cc1ccn2c(Nc3ccccc3C)c(-c3ccncc3)nc2c1` has a survival of 80%. In the case of `Cc1ccc(NC(=O)CC(c2ccc(F)cc2)N2Cc3ccccc3C2=O)cc1C` (centres undefined), the survival is reported as 88%. For `Cc1ccc(-n2ncc3c(NCCC4=CCCCC4)ncnc32)cc1`, the survival was -3% (active). Compound `COc1ccc(-n2nc(C(=O)N3CCN(c4ccccc4OC)CC3)c3c4ccccc4n(C)c3c2=O)cc1` has a survival of 80%. For `CCCN1C(=O)CN(C2CCCCCC2)C(=O)C1c1ccc(OCC)c(OC)c1` (centres undefined), the survival was 120%. `CCn1cc2nc(SCc3cccc(C(F)(F)F)c3)n(Cc3ccc(Cl)cc3)c(=O)c2n1` gave a survival of 146%. Work on `CCOC(=O)c1ccc(N2CCN(c3ccccc3OC)CC2)c(NC(=O)Nc2ccc(CC)cc2)c1` yielded a survival of 80%. For `Cn1cnc2c(=O)oc3ccc(S(=O)(=O)N4CCN(c5cccc(Cl)c5)CC4)cc3c21`, the survival was -6% (active). Work on `CNC(=O)c1ccc2c(c1)N=C(C)c1cc(C)ccc1S2` yielded a survival of 80%. In the case of `CCOC(=O)c1ccc(NC(=O)CC2Nc3cccc4cccc(c34)NC2=O)cc1` (centres undefined), the survival is reported as -13% (active). `CCCCS(=O)(=O)c1oc(-c2cccs2)nc1S(=O)(=O)c1ccc(F)cc1` showed a survival of 82%. Compound `CCOC(=O)/C(C#N)=C(\O)c1ccccc1` has a survival of 104%. `Cc1cccc(NC(c2nnc(-c3ccccc3)o2)c2ccc(F)cc2Cl)c1C` (centres undefined) was tested, and the survival was 55%. Work on `CS(=O)(=O)CC[C@@H](C(=O)NCCc1ccccc1)N1Cc2ccccc2C1=O` yielded a survival of 90%. In the case of `COC(=O)CCN(C(=O)c1c(C)oc2ncnc(N3CCOCC3)c12)c1ccccc1`, the survival is reported as 0% (active). With `Cc1cccc(C(=O)NCCc2nc3ccccc3n2CCC(C)C)c1` the survival was 116%. With `COc1ccc(NC(=O)CSc2nc3ccccc3nc2N2CCOCC2)c(OC)c1` the survival was 65%. For `CCc1ccc(C2c3c(-c4cc(C)ccc4O)n[nH]c3C(=O)N2Cc2cccnc2)cc1` (centres undefined), the survival was 74%. Work on `NNC(=O)CCC(=O)Nc1ccccc1` yielded a survival of 112%. `CCOc1cc(C#N)c(NC(=O)c2ccc(OC)c(S(=O)(=O)N3CCCCC3)c2)cc1OCC` gave a survival of 75%.
